In PubChem BioAssay (NCI):
About 83,000 compounds went through this panel and 20% of them were active in at least one assay; those are over-represented in the sample as a whole.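 A percent growth of 40 corresponds to 60% growth inhibition; 0 means no net growth; -100 means all cells died. Active threshold: below 10.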 Values without a mark were called inactive. Calls of active or inactive are those of the source.

Experiments:
Assay in all cases: NCI-60 one-dose screen, 48 h (100 = growth as untreated, 0 = no growth, -100 = all killed)
Details in all cases: 10 µM unless noted
HCT-15 colon = test system: HCT-15 colon
HT29 colon = test system: HT29 colon
SNB-75 CNS = test system: SNB-75 CNS
SNB-19 CNS = test system: SNB-19 CNS
U251 CNS = test system: U251 CNS
PC-3 prostate = test system: PC-3 prostate
SK-MEL-5 melanoma = test system: SK-MEL-5 melanoma
UACC-62 melanoma = test system: UACC-62 melanoma
LOX IMVI melanoma = test system: LOX IMVI melanoma
SK-MEL-28 melanoma = test system: SK-MEL-28 melanoma
EKVX NSCLC = test system: EKVX NSCLC
SN12C renal = test system: SN12C renal
UO-31 renal = test system: UO-31 renal
TK-10 renal = test system: TK-10 renal
ACHN renal = test system: ACHN renal
CAKI-1 renal = test system: CAKI-1 renal
A498 renal = test system: A498 renal
CCRF-CEM leukemia = test system: CCRF-CEM leukemia
MOLT-4 leukemia = test system: MOLT-4 leukemia

Row | Compound | growth (HCT-15 colon) | growth (HT29 colon) | growth (SNB-75 CNS) | growth (SNB-19 CNS) | growth (U251 CNS) | growth (PC-3 prostate) | growth (SK-MEL-5 melanoma) | growth (UACC-62 melanoma) | growth (LOX IMVI melanoma) | growth (SK-MEL-28 melanoma) | growth (EKVX NSCLC) | growth (SN12C renal) | growth (UO-31 renal) | growth (TK-10 renal) | growth (ACHN renal) | growth (CAKI-1 renal) | growth (A498 renal) | growth (CCRF-CEM leukemia) | growth (MOLT-4 leukemia)
1 | Brc1ccc([I+]c2ccc(Br)cc2)cc1 | 49.3% | 5.37% (active) | -82.2% (active) | -92.4% (active) | -85% (active) | 24.7% | -82.9% (active) | 27% | 20.4% | -14.6% (active) | 19.3% | -26.9% (active) | 51.2% | -18% (active) | 39% | 51.2% | 71.6% | 20.3% | 19.9%
2 | Cn1c(Nc2ccc(C(F)(F)F)cc2)nc2cc(Oc3ccnc(-c4ncc(C(F)(F)F)[nH]4)c3)ccc21 | 21.4% | 6.83% (active) | 61.2% | 56.6% | 46.3% | 65.8% | 39% | 8.71% (active) | 34.1% | 8.35% (active) | 57.9% | 59.8% | 28.8% | 95% | 42.2% | 34.7% | 23.7% | 36.6% | 25.7%
3 | COc1cc2ncnc(Oc3cccc(NC(=O)Nc4cc(C(C)(C)C(F)(F)F)on4)c3)c2cc1OC | 22.4% | 6.54% (active) | 38.1% | 74.9% | 50.8% | 35.1% | 0.0888% (active) | -10.5% (active) | 0.911% (active) | -3.09% (active) | 26.1% | 21.1% | -0.0562% (active) | -7.18% (active) | 3.9% (active) | 8.99% (active) | -24.9% (active) | 39.7% | 13.3%
4 | COc1cccc(Nc2ncnn3ccc(CN4CC[C@@H](N)[C@H](O)C4)c23)c1 | 28.7% | 27.1% | -44.6% (active) | 43.1% | 63.2% | 56.3% | 76.2% | 93.4% | 35.3% | 89.7% | 23.8% | 18.9% | -34.3% (active) | -35.3% (active) | 2.8% (active) | -13.5% (active) | -38.1% (active) | 66.2% | 17.6%
5 | CCn1c(-c2nonc2N)nc2c(C#CC(C)(C)O)ncc(OC[C@H]3CCCNC3)c21 | 82.4% | 56.2% | 2.75% (active) | 67.8% | 41.8% | 56.1% | 91.7% | 79.8% | 44.1% | 45.8% | 91.9% | 55.7% | 50.7% | 46.2% | 78.4% | 54.5% | 42.3% | 28.7% | 18.5%
6 | COc1ccc2c(c1)cn1c3ccc(O)cc3nc(N)c21 | 18.5% | 21.2% | 15% | 26.9% | 23.7% | 19.9% | 17.8% | 32.5% | 24.2% | 42.6% | 41% | 34.6% | 15.6% | 25.2% | 27.4% | 26.9% | 38.6% | 23% | 18.5%
7 | CCCCCCCC12Cc3ccccc3C1=Nc1c(c3ccccc3n1C)C2=O (centres undefined) | 91.7% | 58.8% | 89.2% | 95% | 88.5% | 78.2% | 90.8% | 74.8% | 87.8% | 113% | 98.8% | 92.1% | 57.5% | 102% | 93.3% | 79.7% | 86.4% | 83.6% | 78.3%
8 | COc1ncc(-c2ccc3nccc(-c4ccnnc4)c3c2)cc1NS(=O)(=O)c1ccc(F)cc1F | -15% (active) | -10.4% (active) | -29.8% (active) | -42.8% (active) | -62.3% (active) | -0.788% (active) | -95.8% (active) | -67.4% (active) | -42.8% (active) | -17.4% (active) | -7.55% (active) | 16.4% | -25.7% (active) | -44.7% (active) | 15.3% | -19.8% (active) | -48.2% (active) | 1.61% (active) | -11.9% (active)
9 | COc1cccc2cc(-c3nc(C4CCC(C(=O)O)CC4)n4ncnc(N)c34)[nH]c12 (centres undefined) | 16.4% | 14.3% | -43.1% (active) | 15.7% | 9.1% (active) | 13.3% | -28.7% (active) | -32.2% (active) | -4.84% (active) | -9.6% (active) | 11.6% | 14% | -12.4% (active) | -22.3% (active) | 4.68% (active) | -22.7% (active) | -50.6% (active) | 9.93% (active) | 15.2%
10 | CC(C)[C@@H]1CC[C@@H]2[C@@H]1[C@H](OC(=O)/C=C/c1ccccc1)[C@]1(C(C)C)C[C@@H](OC(=O)CO)[C@@]2(C)O1 | 78% | 75% | 38.1% | 99% | 74.3% | 30% | 81.2% | 84.3% | 81% | 104% | 63% | 49.7% | 3.86% (active) | 94.9% | 17% | 65.5% | -51.8% (active) | 77.1% | 58.4%
11 | CNC(=O)c1cc(Oc2cccc3nc(Nc4ccc(Oc5ccccc5)cc4)ccc23)ccn1 | 54.7% | 62.5% | 67.8% | 92% | 65.6% | 35.4% | 36.3% | 62.6% | 83% | 77.4% | 62.2% | 81.3% | 57.9% | 78.5% | 81.1% | 67.5% | 73.8% | 69.5% | 42.7%
12 | CN1CCN(CC(=O)Nc2ccc(-c3nc4ccccc4s3)cc2)CC1 | 52.9% | 39.6% | 73.1% | 89.7% | 67.5% | 83.6% | 73.7% | -35.8% (active) | -33.7% (active) | 33.8% | 83.7% | 77.7% | 57.5% | 94.8% | 71.2% | 73.5% | 59.5% | 63.7% | 78%
13 | C[C@@H](Nc1cc(F)cc(F)c1)c1cc(C(=O)N(C)C)cc2c(=O)cc(N3CCOCC3)oc12 | 84% | 23.9% | -8.61% (active) | 64.1% | 61.4% | 29% | 73.2% | 11.3% | 48.2% | 46.3% | 68.2% | 52.1% | 24.2% | 32.8% | 49.9% | 33.6% | -38.1% (active) | 70.3% | 25.3%
14 | COc1cc2c(Oc3ccc4[nH]c(C)cc4c3F)ncnc2cc1OCCCN1CCCC1 | 99.4% | 83.9% | 50.9% | 88.2% | 63.2% | 103% | 104% | 103% | 85.8% | 95.8% | 95.4% | 91.9% | 45.3% | 90.8% | 68.2% | 58.9% | 2.51% (active) | 106% | 62.9%
15 | COCCN1CCN(Cc2ccc(-c3n[nH]c4c3C(=O)c3c(NC(=O)NN5CCOCC5)cccc3-4)cc2)CC1 | -13.6% (active) | -22.3% (active) | -37.6% (active) | 2.99% (active) | 1.69% (active) | 3.15% (active) | -23.8% (active) | -44.9% (active) | -77.2% (active) | -39.7% (active) | -3.26% (active) | 7.64% (active) | -14.2% (active) | -30.9% (active) | 3.84% (active) | -18.3% (active) | -22% (active) | -15.3% (active) | -15% (active)
16 | Clc1ccc(C(Cn2ccnc2)OCc2ccsc2Cl)c(Cl)c1 (centres undefined) | 42.5% | 30% | 56.4% | 68.4% | 54.7% | 31.1% | 31.2% | 41.9% | 43.7% | 77.2% | 48.4% | 65.6% | 25.8% | 71.6% | 56.9% | 42.4% | 49.8% | 43.4% | 17.3%
